Targets with a hit are over-represented here; the source holds about 7,900 in all. About 0.6% of all pairs of compound and target were hits.
Experiments:
Assay in all cases: log2 fold change, soluble protein after heating vs DMSO (PISA); higher = thermal stabilisation; K562 cells, 10 uM, 30 min; active = over 0.2 and 3.5 SD of the protein, either way, in both replicates (recomputed)
[1] = compound: NC(=O)Nc1cc(-c2cccc(F)c2)sc1C(=O)N[C@H]1CCCNC1
Summary of the method: (§1)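 Soluble protein was defined as the supernatant after 21,000xg for 90 min. It came from K562 cells at 2×10^6 cells/mL given 10 μM compound for 30 min, heated in aliquots for 3 min across 48°C-58°C, pooled, and extracted in PBS with 0.5% NP-40 at 4°C, and was quantified by TMTpro 16plex LC-MS/MS with equalised channel sums. Thermal stability against control samples, from duplicates, is reported as log2 fold change.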

[2] = compound: NC(=O)c1cnc(N[C@@H]2CCCC[C@@H]2N)nc1Nc1cccc(-n2nccn2)c1
Summary of the method: as §1

[3] = compound: NC1(c2ccc(-c3nc4ccn5c(=O)[nH]nc5c4cc3-c3ccccc3)cc2)CCC1
Summary of the method: as §1

[4] = compound: NCC(=O)Nc1ccc(-n2nc(C(F)(F)F)cc2-c2ccc3c(ccc4ccccc43)c2)cc1
Summary of the method: as §1

entinostat = compound: Nc1ccccc1NC(=O)c1ccc(CNC(=O)OCc2cccnc2)cc1 [entinostat]
Summary of the method: as §1

vorinostat = compound: O=C(CCCCCCC(=O)Nc1ccccc1)NO [vorinostat]
Summary of the method: as §1

citarinostat = compound: O=C(CCCCCCNC(=O)c1cnc(N(c2ccccc2)c2ccccc2Cl)nc1)NO [citarinostat]
Summary of the method: as §1

silmitasertib = compound: O=C(O)c1ccc2c(c1)nc(Nc1cccc(Cl)c1)c1ccncc12 [silmitasertib]
Summary of the method: as §1

[5] = compound: O=C1NC(=O)C(c2cnc3ccccn23)=C1c1cn2c3c(cc(F)cc13)CN(C(=O)N1CCCCC1)CC2
Summary of the method: as §1

[6] = compound: c1cc(OCCN2CCCCC2)cc(-c2n[nH]c3ccc(-c4nnc[nH]4)cc23)c1
Summary of the method: as §1

entospletinib = compound: c1cn2cc(-c3ccc4cn[nH]c4c3)nc(Nc3ccc(N4CCOCC4)cc3)c2n1 [entospletinib]
Summary of the method: as §1

Measured: log2 fold change

ACO2 (UniProt Q99798)
inactive: [1] 0.017 | [2] -0.04 | [3] -0.142 | [4] -0.012 | entinostat 0.039 | vorinostat 0.023 | citarinostat 0.057 | silmitasertib 0.001 | [5] -0.058 | [6] -0.042 | entospletinib -0.008

AKT1 (UniProt P31749)
active: [3] 1.61
inactive: [1] -0.085 | [2] -0.276 | [4] -0.002 | entinostat 0.201 | vorinostat -0.024 | citarinostat 0.138 | silmitasertib 0.004 | [5] 0.1 | [6] 0.027 | entospletinib -0.04

ACTR1B (UniProt P42025)
active: vorinostat 0.459
inactive: [1] 0.075 | [2] 0.027 | [3] -0.003 | [4] 0.004 | entinostat -0.034 | citarinostat 0.078 | silmitasertib 0.023 | [5] 0.06 | [6] -0.004 | entospletinib 0.01

ADH5 (UniProt P11766)
Chain of UniProt P11766 (P11766 whole entry, looked up): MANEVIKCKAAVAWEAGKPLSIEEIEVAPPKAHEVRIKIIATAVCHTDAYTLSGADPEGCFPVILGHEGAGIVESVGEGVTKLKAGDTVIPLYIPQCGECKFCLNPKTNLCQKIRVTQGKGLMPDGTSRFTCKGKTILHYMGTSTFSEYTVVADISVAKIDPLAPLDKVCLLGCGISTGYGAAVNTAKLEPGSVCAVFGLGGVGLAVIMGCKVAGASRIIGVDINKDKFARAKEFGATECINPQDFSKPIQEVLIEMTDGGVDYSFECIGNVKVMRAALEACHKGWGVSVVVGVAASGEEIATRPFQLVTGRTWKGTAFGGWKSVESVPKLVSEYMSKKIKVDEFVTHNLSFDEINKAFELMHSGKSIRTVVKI
inactive: [1] 0.024 | [2] 0.002 | [3] -0.006 | [4] 0.021 | entinostat -0.031 | vorinostat -0.013 | citarinostat 0.015 | silmitasertib -0.026 | [5] -0.03 | [6] -0.016 | entospletinib -0.025

AGPAT1 (UniProt Q99943)
inactive: [1] 0.013 | [2] -0.022 | [3] 0.018 | [4] -0.012 | entinostat -0.033 | vorinostat -0.03 | citarinostat 0.088 | silmitasertib -0.007 | [5] -0.067 | [6] -0.002 | entospletinib -0.037

APOB (UniProt P04114)
inactive: [1] -0.206 | [2] -0.387 | entinostat 0.042 | vorinostat -0.009 | citarinostat 0.015 | silmitasertib 0.068 | [5] 0.001 | [6] 0.056 | entospletinib 0.04
active: [3] -0.621 | [4] -0.806

ATP6V1F isoform 2 (UniProt Q16864)
Chain of UniProt Q16864 (Q16864 whole entry, looked up): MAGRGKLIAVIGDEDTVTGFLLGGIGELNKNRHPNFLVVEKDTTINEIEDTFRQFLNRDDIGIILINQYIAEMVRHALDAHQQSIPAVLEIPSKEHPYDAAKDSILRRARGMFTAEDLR
inactive: [1] 0.175 | [2] 0.221 | [3] -0.078 | [4] 0.143 | entinostat 0.087 | vorinostat -0.092 | citarinostat 0.026 | silmitasertib -0.042 | [5] -0.073 | [6] 0.026 | entospletinib 0.027

BAIAP2 (UniProt Q9UQB8)
inactive: [2] -0.083 | [3] -0.086 | [4] -0.014 | entinostat 0.019 | vorinostat 0.082 | citarinostat 0.031 | silmitasertib -0.016 | [5] 0.04 | [6] -0.034 | entospletinib -0.012
active: [1] -0.229

ATP6V1H (UniProt Q9UI12)
inactive: [1] 0 | [2] -0.141 | [3] -0.201 | [4] -0.094 | entinostat 0.046 | vorinostat 0.032 | citarinostat 0.031 | silmitasertib 0.005 | [5] 0.025 | [6] -0.062 | entospletinib 0.004

ALKBH4 (UniProt Q9NXW9)
active: [3] -0.427
inactive: [1] -0.009 | [2] -0.051 | [4] 0.097 | entinostat -0.058 | vorinostat -0.031 | citarinostat 0.079 | silmitasertib 0.165 | [5] 0 | [6] -0.014 | entospletinib -0.029

BECN1 (UniProt Q14457)
inactive: [1] 0.045 | [2] 0.083 | [3] -0.006 | [4] -0.016 | entinostat -0.024 | vorinostat -0.073 | citarinostat -0.046 | silmitasertib 0.026 | [5] -0.071 | [6] 0.021 | entospletinib 0.011

ACVR1 (UniProt Q04771)
Chain of UniProt Q04771 (Q04771 whole entry, looked up): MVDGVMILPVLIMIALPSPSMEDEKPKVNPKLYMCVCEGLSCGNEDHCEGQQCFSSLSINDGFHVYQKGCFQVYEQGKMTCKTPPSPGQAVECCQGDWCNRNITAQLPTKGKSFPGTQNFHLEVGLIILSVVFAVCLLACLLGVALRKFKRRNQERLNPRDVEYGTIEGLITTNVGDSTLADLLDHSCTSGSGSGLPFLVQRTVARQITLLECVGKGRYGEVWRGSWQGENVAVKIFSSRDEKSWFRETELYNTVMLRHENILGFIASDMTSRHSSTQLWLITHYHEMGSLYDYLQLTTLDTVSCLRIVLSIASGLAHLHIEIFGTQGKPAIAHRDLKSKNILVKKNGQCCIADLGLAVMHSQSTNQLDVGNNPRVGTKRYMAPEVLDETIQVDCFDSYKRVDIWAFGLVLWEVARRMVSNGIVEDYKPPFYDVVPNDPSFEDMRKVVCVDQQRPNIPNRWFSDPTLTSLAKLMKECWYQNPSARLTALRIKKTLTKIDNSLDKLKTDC
inactive: [1] 0.044 | [2] 0.074 | [3] 0 | [4] 0.089 | entinostat 0.137 | vorinostat -0.255 | citarinostat 0.07 | silmitasertib 0.046 | [5] -0.069 | [6] 0.027 | entospletinib -0.053

ARFGAP1 (UniProt Q8N6T3)
Chain of UniProt Q8N6T3 (Q8N6T3 whole entry, looked up): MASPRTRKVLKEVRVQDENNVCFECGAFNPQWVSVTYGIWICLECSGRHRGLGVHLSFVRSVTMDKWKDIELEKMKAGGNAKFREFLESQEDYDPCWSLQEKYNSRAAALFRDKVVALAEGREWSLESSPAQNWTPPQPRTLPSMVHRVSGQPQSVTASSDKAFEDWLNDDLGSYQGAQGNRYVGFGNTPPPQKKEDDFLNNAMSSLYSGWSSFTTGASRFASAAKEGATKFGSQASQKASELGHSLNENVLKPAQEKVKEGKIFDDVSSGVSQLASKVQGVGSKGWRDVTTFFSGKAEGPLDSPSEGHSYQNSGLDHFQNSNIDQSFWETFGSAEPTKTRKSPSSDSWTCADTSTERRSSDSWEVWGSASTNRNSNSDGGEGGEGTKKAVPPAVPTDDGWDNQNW
inactive: [1] -0.036 | [2] -0.033 | [3] -0.073 | [4] -0.052 | entinostat 0.041 | vorinostat 0.006 | citarinostat 0.056 | silmitasertib 0.063 | [5] -0.092 | [6] 0.035 | entospletinib -0.032

BCLAF1 (UniProt Q9NYF8)
Chain of UniProt Q9NYF8 (Q9NYF8 whole entry, looked up): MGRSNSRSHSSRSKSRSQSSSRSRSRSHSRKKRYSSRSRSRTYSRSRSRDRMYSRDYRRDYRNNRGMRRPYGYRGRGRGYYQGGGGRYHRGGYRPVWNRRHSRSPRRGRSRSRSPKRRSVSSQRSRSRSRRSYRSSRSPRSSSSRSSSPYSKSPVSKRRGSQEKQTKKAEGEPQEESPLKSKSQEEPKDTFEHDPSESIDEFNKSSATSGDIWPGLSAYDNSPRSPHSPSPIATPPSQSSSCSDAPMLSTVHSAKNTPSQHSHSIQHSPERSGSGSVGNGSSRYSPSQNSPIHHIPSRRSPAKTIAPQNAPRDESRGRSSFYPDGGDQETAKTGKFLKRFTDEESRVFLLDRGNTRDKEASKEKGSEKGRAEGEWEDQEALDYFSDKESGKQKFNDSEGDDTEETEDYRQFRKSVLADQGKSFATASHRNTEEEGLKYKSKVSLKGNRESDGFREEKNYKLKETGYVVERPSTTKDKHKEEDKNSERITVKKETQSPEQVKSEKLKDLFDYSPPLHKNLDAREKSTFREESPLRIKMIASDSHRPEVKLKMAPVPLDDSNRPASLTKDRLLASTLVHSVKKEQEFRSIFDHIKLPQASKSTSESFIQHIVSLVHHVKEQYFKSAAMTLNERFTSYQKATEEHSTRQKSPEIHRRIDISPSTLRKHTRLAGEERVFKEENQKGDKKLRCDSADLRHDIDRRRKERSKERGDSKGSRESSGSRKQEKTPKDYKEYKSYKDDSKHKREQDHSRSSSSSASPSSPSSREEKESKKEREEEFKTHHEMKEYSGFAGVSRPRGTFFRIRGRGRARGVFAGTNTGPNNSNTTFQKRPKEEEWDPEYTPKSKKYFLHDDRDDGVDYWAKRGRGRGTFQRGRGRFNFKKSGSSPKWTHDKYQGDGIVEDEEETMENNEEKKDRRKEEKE
inactive: [1] 0.01 | [2] 0.006 | [3] 0.003 | [4] 0.064 | entinostat 0.047 | vorinostat 0.109 | citarinostat 0.07 | silmitasertib -0.361 | [5] 0.128 | [6] -0.31 | entospletinib 0.075

ARL1 (UniProt P40616)
Chain of UniProt P40616 (P40616 whole entry, looked up): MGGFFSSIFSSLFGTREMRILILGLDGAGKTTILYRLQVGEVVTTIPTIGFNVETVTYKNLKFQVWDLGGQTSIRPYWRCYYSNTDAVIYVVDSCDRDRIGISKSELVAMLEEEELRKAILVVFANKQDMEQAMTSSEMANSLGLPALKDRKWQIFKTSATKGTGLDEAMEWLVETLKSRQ
inactive: [1] 0.142 | [2] 0.055 | [3] -0.173 | [4] -0.019 | entinostat 0.031 | vorinostat 0.149 | citarinostat 0.161 | silmitasertib 0.006 | [5] 0.04 | [6] 0.007 | entospletinib -0.139

ATP5IF1 (UniProt Q9UII2)
Chain of UniProt Q9UII2 (Q9UII2 whole entry, looked up): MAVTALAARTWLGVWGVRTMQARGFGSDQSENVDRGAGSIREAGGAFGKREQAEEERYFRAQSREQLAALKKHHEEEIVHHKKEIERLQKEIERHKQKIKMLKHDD
inactive: [1] -0.039 | [2] -0.01 | [3] -0.02 | [4] 0.086 | entinostat -0.021 | vorinostat -0.07 | citarinostat -0.124 | silmitasertib -0.044 | [5] -0.092 | [6] 0.092 | entospletinib 0.057

AHCYL1 (UniProt O43865)
inactive: [1] 0.183 | [2] 0.106 | [3] 0.003 | [4] 0.046 | entinostat -0.109 | vorinostat 0.116 | citarinostat -0.017 | silmitasertib 0.188 | [5] -0.002 | [6] 0.253 | entospletinib 0.072

AKR1C2 (UniProt P52895)
Chain of UniProt P52895 (P52895 whole entry, looked up): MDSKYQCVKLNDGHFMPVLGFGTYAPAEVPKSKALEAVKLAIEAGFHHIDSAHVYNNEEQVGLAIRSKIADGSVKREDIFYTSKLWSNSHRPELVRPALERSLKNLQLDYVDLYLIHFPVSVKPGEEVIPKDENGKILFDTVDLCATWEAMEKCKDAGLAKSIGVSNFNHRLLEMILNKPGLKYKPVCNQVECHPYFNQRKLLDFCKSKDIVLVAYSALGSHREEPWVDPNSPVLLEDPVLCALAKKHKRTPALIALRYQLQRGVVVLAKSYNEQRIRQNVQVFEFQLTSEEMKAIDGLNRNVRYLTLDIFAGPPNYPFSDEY
inactive: [1] 0.133 | [2] -0.092 | [3] 0.206 | [4] -0.006 | entinostat -0.129 | vorinostat 0.012 | citarinostat 0.018 | silmitasertib 0.257 | [5] 0.079 | [6] -0.076 | entospletinib 0.071

ARHGAP1 (UniProt Q07960)
inactive: [1] -0.068 | [2] -0.048 | [3] -0.003 | [4] -0.051 | entinostat 0.016 | vorinostat 0.012 | citarinostat 0.009 | silmitasertib 0.014 | [5] -0.024 | [6] -0.093 | entospletinib 0.011

ACAD9 (UniProt Q9H845)
Chain of UniProt Q9H845 (Q9H845 whole entry, looked up): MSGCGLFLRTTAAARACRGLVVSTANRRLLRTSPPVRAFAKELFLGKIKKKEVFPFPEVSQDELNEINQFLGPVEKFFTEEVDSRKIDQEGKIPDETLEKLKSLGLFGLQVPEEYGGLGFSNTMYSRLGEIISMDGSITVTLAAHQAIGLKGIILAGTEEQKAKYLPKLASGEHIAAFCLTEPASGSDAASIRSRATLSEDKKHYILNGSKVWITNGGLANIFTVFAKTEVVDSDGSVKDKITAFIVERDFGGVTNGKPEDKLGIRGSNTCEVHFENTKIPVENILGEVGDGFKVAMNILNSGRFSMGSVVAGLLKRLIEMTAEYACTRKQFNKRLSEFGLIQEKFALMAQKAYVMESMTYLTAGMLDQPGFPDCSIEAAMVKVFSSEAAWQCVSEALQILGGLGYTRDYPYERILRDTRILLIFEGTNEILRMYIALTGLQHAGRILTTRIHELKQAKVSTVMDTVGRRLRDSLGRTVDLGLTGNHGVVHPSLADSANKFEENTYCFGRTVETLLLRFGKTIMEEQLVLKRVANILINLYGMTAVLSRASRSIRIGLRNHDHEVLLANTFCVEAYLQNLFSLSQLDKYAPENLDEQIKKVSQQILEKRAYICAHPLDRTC
inactive: [1] -0.009 | [2] -0.051 | [3] -0.036 | [4] -0.012 | entinostat -0.021 | vorinostat 0.033 | citarinostat 0.035 | silmitasertib 0.021 | [5] -0.016 | [6] 0.007 | entospletinib 0.02

AFDN isoform 1 (UniProt P55196)
inactive: [1] -0.016 | [2] 0.048 | [3] -0.043 | [4] -0.031 | entinostat 0.047 | vorinostat -0.033 | citarinostat 0.079 | silmitasertib 0.002 | [5] -0.054 | [6] -0.141 | entospletinib -0.028

ALKBH5 (UniProt Q6P6C2)
inactive: [1] 0.031 | [2] -0.021 | [3] 0.102 | [4] 0.052 | entinostat -0.076 | vorinostat 0.18 | citarinostat 0.109 | silmitasertib 0.033 | [5] 0.076 | [6] 0.042 | entospletinib -0.03

ATAD3B (UniProt Q5T9A4)
Chain of UniProt Q5T9A4 (Q5T9A4 whole entry, looked up): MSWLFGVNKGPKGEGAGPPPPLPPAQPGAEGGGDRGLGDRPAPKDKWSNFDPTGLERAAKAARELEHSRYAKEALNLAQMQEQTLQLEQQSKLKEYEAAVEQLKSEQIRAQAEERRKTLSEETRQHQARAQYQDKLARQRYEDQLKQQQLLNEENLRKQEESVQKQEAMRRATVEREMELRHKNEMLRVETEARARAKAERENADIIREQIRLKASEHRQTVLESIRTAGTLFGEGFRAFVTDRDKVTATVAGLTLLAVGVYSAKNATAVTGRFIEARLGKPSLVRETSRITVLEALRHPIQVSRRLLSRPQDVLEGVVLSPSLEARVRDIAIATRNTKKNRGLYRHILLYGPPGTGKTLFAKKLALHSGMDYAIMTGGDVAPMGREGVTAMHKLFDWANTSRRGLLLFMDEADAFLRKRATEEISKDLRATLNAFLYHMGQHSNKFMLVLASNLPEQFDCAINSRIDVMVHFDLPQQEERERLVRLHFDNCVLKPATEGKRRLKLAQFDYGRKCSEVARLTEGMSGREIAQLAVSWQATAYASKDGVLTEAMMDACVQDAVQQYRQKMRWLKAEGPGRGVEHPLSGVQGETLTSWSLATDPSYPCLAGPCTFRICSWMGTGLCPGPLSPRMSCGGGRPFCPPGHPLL
inactive: [1] 0.017 | [2] -0.029 | [3] -0.089 | [4] -0.088 | entinostat 0.013 | vorinostat 0.108 | citarinostat -0.016 | silmitasertib 0.005 | [5] 0.248 | [6] -0.104 | entospletinib 0.058

ATF7 isoform 6 (UniProt P17544)
inactive: [1] -0.113 | [2] 0.138 | [3] -0.123 | [4] 0.268 | entinostat -0.045 | silmitasertib 0.067 | [5] -0.044

ANK2 (UniProt Q01484)
inactive: [1] -0.146 | [2] -0.196 | [3] -0.183 | [4] -0.16 | entinostat 0.001 | vorinostat 0.134 | citarinostat -0.104 | silmitasertib -0.004 | [6] -0.019 | entospletinib 0.016

AIFM2 (UniProt Q9BRQ8)
Chain of UniProt Q9BRQ8 (Q9BRQ8 whole entry, looked up): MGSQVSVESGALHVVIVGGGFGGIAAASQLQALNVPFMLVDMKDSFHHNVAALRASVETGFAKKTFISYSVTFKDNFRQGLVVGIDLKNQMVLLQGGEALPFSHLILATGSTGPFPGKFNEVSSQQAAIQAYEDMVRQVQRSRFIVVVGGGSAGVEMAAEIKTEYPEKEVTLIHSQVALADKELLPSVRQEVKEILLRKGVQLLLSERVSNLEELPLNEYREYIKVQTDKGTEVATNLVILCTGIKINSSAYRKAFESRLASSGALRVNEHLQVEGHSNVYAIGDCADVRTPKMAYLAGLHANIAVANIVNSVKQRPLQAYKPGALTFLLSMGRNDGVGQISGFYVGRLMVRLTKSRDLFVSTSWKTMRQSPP
inactive: [1] 0.016 | [2] -0.019 | [3] 0.034 | [4] -0.02 | entinostat -0.01 | vorinostat -0.053 | citarinostat 0.046 | silmitasertib 0.03 | [5] 0.047 | [6] -0.034 | entospletinib 0.01

ABCC5 (UniProt O15440)
inactive: [1] 0.016 | [2] 0.088 | [3] -0.038 | [4] -0.005 | entinostat -0.017 | vorinostat 0.001 | citarinostat 0.114 | silmitasertib 0.008 | [5] -0.082 | [6] 0.12 | entospletinib 0.028

BRIX1 (UniProt Q8TDN6)
Chain of UniProt Q8TDN6 (Q8TDN6 whole entry, looked up): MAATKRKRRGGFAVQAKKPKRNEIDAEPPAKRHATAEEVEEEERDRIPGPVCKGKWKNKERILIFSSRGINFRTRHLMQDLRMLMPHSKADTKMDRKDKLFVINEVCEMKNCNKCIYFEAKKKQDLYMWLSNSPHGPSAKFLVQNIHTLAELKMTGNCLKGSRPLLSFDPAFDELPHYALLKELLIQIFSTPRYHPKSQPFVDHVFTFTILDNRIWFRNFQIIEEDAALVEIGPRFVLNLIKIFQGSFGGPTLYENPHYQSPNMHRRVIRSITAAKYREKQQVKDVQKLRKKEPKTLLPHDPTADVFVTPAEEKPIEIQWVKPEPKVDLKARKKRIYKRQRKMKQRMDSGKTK
inactive: [1] 0.056 | [2] -0.025 | [3] 0.171 | [4] 0.132 | entinostat -0.008 | vorinostat 0.059 | citarinostat -0.05 | silmitasertib 0.191 | [5] 0.401 | [6] -0.437 | entospletinib 0.029

Source: the supplement of paper PMC10849652
